# High-throughput results deposited in PubChem BioAssay by National Center for Advancing Translational Sciences (NCATS).
# In the library only some 1.7% were active in any assay of this set; here they are far more common.
# HEK293 tox = cytotoxic in the GLP-1 receptor inverse agonist counter-screen | HEK293 cAMP-luciferase reporter cells, luminescence, 24 h | Potency, µM (doses to about 38.3 µM), inactives show at the top dose activity change, negative = inhibition, most hits filed as inhibitors | 410,000 tested, 0.13% active;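 also: loss of luciferase light is scored as toxicity; % is scaled to controls: 0 for no effect and ±100 for the full control effect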
#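 Cells in DMEM/10% Nu serum/1% pen-strep, 1536-well format. Pre-incubated 12 h, dosed with 23 nL compound, incubated a further 24 h. Luciferase detection, 12 min at room temp, luminescence.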
# PTHR1 ag = PTHR1 (human) receptor agonism; Q03431; HEK293 GP2 PTHR1 cells, GloSensor cAMP luminescence, 1 h; Potency, µM (top dose mostly 115 µM), for inactives: at the highest dose activation, hits mostly activators; 410,000 tested, 0.075% active; also: nearly all actives have a fitted effect of over 55% in size
#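 HEK-293-derived GP2 cells expressing PTHR1 and a GloSensor cAMP reporter, 3,000/well, plated overnight, given luciferin plus IBMX (each 0.5 mM as added) for 1 h at 37 °C, then compound for 1 h at 37 °C. Luminescence was read after 15 min at room temperature.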
# GLP1R inv ag = inverse agonists of human GLP-1 receptor; AID 624417; Potency, µM (top dose mostly 38.3 µM), for inactives: at the top dose activity change, negative = inhibition, actives largely listed as inhibitors; HEK293 GLP-1R CRE-luciferase, luminescence, 24 h; GLP-1R form is constitutively active; 410,000 tested, 1.6% active; also: % is scaled to controls: 0 for no effect and ±100 for the full control effect; nearly all actives have a fitted effect of over 55% in size
# Target sequence (P43220 whole entry, looked up): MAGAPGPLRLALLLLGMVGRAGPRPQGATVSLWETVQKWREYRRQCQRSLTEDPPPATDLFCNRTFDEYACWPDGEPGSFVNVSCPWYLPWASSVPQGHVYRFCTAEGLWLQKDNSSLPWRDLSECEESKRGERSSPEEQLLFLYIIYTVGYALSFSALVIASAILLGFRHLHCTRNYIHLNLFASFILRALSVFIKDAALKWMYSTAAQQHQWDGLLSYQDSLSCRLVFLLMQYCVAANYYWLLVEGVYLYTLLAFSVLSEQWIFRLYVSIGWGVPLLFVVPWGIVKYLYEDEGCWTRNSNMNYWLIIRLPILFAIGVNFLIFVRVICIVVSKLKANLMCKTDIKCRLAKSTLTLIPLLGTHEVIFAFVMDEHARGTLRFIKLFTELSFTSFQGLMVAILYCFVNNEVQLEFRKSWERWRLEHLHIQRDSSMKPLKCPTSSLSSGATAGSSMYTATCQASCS
#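 Using stably transfected HEK293 (constitutively active GLP-1R, cAMP-luciferase reporter), compounds were incubated 24 hr and luciferase measured by luminescence.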
# GLP1R ag = GLP-1 receptor (human) agonism; AID 624172; 380,000 tested, 0.007% active; HEK293 GLP-1R CRE-luciferase, luminescence, 4-6 h; cells express a hypersensitive GLP-1R form; Potency, µM (top dose mostly 45.6 µM), for the others: top-dose activation, hits mostly activators; P43220; also: % of control where 0% means no effect
# An asterisk follows results filed as active; i = inactive; ? = inconclusive; . = not tested or not shown; ! = a repeat was not active; [ ] = dose if it differs, or a comment. Calls follow the shape of the dose curve; as a rule, active = well fitted curve in the direction sought with a large enough effect; inconclusive = small, poorly fitted or top-dose-only effect, or another doubt; inactive = no such curve, though single readings can be large; an effect the other way counts as inactive or inconclusive. Potency is read from the fitted curve at half-maximal effect.
SMILES,HEK293 tox,PTHR1 ag,GLP1R inv ag,GLP1R ag
C=C(C)CNC(=S)N/N=C1\CCCCc2ccccc21,4µM*,-3%,?,23%
Cc1c(C)n(Cc2ccccc2)c2ccc(C(=O)NCCN3CCOCC3)cc12,-14%,-5%,?,4%
Cc1ccnc(NC(=O)c2ccc(S(=O)(=O)N3CCCCC3)cc2)c1,-1%,-13%,-6%,1%
C(=N\N1CCN(C2c3ccccc3-c3ccccc32)CC1)/c1ccccn1,16%,-4%,-13%,-13%
Cc1ccc(/C=N\Nc2nc3ccc(Cl)cc3[nH]2)o1,-28%,i,5µM*,-13%
O=C(c1cccnc1)N1CCC2CC1c1c(Cl)cccc12 (configuration not stated),-17%,-45%,-19%,-6%
COc1cc(-c2c(CCO)sc3ccccc23)cc(OC)c1OC,-28%,-75%,?,7%
CCN(CC)CCNC(=O)C1CCN(S(=O)(=O)c2c(C)noc2/C=C/c2ccccc2F)CC1,?,-17%,3.2µM*!,21%
O=[N+]([O-])c1ccc(Oc2ccc(N=C=S)cc2)cc1,.,.,.,-7%
CC1CN(c2nc3ccccc3nc2SCC(=O)Nc2cccc(C(F)(F)F)c2)CC(C)O1 (configuration not stated),?,-37%,11µM*,-6%
CC(C(=O)Nc1ccc(OC(F)(F)F)cc1)N1Cc2ccccc2C1=O (configuration not stated),12%,50µM*,?,.
Cc1ccc(NC(=S)NCc2ccccn2)cc1,?,16µM*,?,-15%
COc1cccc(NC(=O)CN(C)C(=O)C2CC(=O)N(CCc3ccc(OC)c(OC)c3)C2)c1 (configuration not stated),-24%,-11%,-23%,-6%
Cc1ccc(N(CC(=O)Nc2ccc(Cl)cc2)S(=O)(=O)c2cccc3nonc23)cc1,-17%,-14%,10µM*,-4%
CC1=C(C(=O)N(C)C)CC(CC(=O)NCCc2ccccn2)C(=O)N1Cc1ccccc1 (configuration not stated),1%,i,9%,-2%
CC(C)(C)N1C(=O)[C@H]2[C@@H](c3ccc(Br)cc3)N3C(=O)N(c4ccc(Br)cc4)C(=O)[C@@]3(Cc3ccccc3)[C@H]2C1=O,-5%,-22%,11µM*,-6%
COc1cccc(NC(=S)N2CCN(C/C=C/c3ccccc3)CC2)c1,-23%,i,5.6µM*,5%
COc1ccc(-c2cccc([C@H]3[C@@H]4C=CC[C@@H](C)[C@@H]4C(=O)N3Cc3ccccc3)c2)cc1,-8%,-4%,?,-1%
CCOC(=O)C1(CCOc2ccccc2)CCN(Cc2cccc(OC)c2)CC1,4%,i,11µM*,12%
CCC(C)Sc1cccc(-c2nc3ccc(C)cn3c2NCc2ccccc2)c1 (configuration not stated),-16%,-64%,?,0%
O=C(NOCc1ccccc1)c1ccc(Cl)cc1,-13%,-5%,?,-1%
CC(C)N(Cc1nc(-c2ccc(Cl)cc2)no1)C(=O)CCC1CCCC1,9%,-43%,10µM*,-1%
Cc1csc(NC(=O)CSc2nnc3c4ccccc4nc(C(C)(C)C)n23)n1,2.5µM*,-18%,?,-4%
O=C(CN1C(=O)C2(SCC(=O)N2c2ccccc2)c2ccccc21)NCc1ccccc1Cl (configuration not stated),-12%,i,-9%,-4%
O=C(COC(=O)Cc1cccs1)NCC(=O)Nc1ccc(F)cc1,-18%,i,6%,9%
SMILES,HEK293 tox,PTHR1 ag,GLP1R inv ag,GLP1R ag
Cc1cc(C)c(NC(=O)C(=O)NCC(c2cccnc2)N2CCN(c3ccccc3F)CC2)c(C)c1 (configuration not stated),2%,i,9%,.
CCN(CC(=O)Nc1cc(Cl)ccc1C)C(=O)c1ccc2c(=O)n3c(nc2c1)CCC3,-7%,-17%,6%,0%
C/C(=N\NC(=S)NC1CCCCC1)c1ccccc1,?,-17%,5.6µM*,6%
Cc1ccccc1N(C(=O)c1cccs1)c1nc2ccccc2s1,21%,-17%,2.2µM*,0%
Cn1c(SCC(=O)N2CCN(c3ccccc3)CC2)nnc1-c1c[nH]c2ccccc12,-11%,-2%,?,-1%
CCC1CN(C(=O)Nc2cccc3c2CCCC3)c2cc(Cl)ccc2O1 (configuration not stated),-16%,-12%,10µM*,.
CCOC(=O)CNC(c1ccccc1)c1cc(Br)ccc1NC(=O)c1cccc(Cl)c1 (configuration not stated),1%,i,8.9µM*,.
CC[C@H](C)[C@H](NC(=O)[C@H](CO)NC(=O)[C@H](CC(N)=O)NC(=O)[C@H](CC(C)C)NC(=O)[C@H](Cc1ccc(O)cc1)NC(=O)[C@H](CCCCN)NC(=O)[C@H](CCCCN)NC(=O)[C@@H](NC(=O)[C@H](C)NC(=O)[C@H](CCSC)NC(=O)[C@H](CCC(N)=O)NC(=O)[C@H](CCCCN)NC(=O)[C@H](CCCNC(=N)N)NC(=O)[C@H](CC(C)C)NC(=O)[C@H](CCCNC(=N)N)NC(=O)[C@@H](NC(=O)[C@H](Cc1ccc(O)cc1)NC(=O)[C@H](CC(N)=O)NC(=O)[C@H](CC(=O)O)NC(=O)[C@@H](NC(=O)[C@H](Cc1ccccc1)NC(=O)[C@@H](NC(=O)[C@H](C)NC(=O)[C@H](CC(=O)O)NC(=O)[C@H](CO)NC(=O)[C@@H](N)Cc1c[nH]cn1)C(C)C)[C@@H](C)O)[C@@H](C)O)C(C)C)C(=O)N[C@@H](CC(C)C)C(=O)N[C@@H](CC(N)=O)C(=O)O,.,.,.,13%
C/C(=N\NC(=S)NC1CCCCC1)c1ccc(O)cc1,?,?,?,27%
CC(C)c1ccc2c(c1)CCC1C(C)(CN)CCCC21C (configuration not stated),?,i,5.6µM*,1%
O=C(CN1CCN(CC(=O)Nc2ccc3c(c2)OC2(CCCCC2)O3)CC1)Nc1cccc(F)c1,?,i,10µM*,-7%
C=CCc1ccc(OCC(O)CO)c(OC)c1 (configuration not stated),12%,-1%,-5%,1%
CCNC(=S)N/N=C1\CCCCc2ccccc21,4µM*,i,3.5µM*,8%
COc1ccccc1C1c2ccc3ccccc3c2Oc2ncn(CCCO)c(=N)c21 (configuration not stated),?,-5%,?,14%
O=C(CNc1cccc(C(F)(F)F)c1)Nc1cccc(S(=O)(=O)N2CCCC2)c1,8%,-49%,2.5µM*,11%
COc1ccc(-c2cc(C3CCN(Cc4cccc(C(F)(F)F)c4)CC3)[nH]n2)cc1,?,-91%,5µM*,5%
CC(C)(C)c1ccc(OCCC(=O)Nc2cccc(S(=O)(=O)NC3=NCCCCC3)c2)cc1,-21%,-24%,?,9%
O=C(Nc1cccc(O)c1)c1cc(-c2ccc3c(c2)OCO3)on1,-9%,-92%,10µM*,-7%
Cc1nn(Cc2c(Cl)cccc2Cl)c(C)c1NC(=O)CCCn1nc([N+](=O)[O-])c(Cl)c1C,-3%,-12%,2.5µM*,9%
Cc1cccc(NC(=O)CN2C(=O)CC(c3ccccc3)Sc3ccccc32)c1 (configuration not stated),5%,i,4%,-9%
Cc1oc(-c2ccc(Cl)cc2)nc1CS(=O)CC(=O)NCCCN1CC(C)CC(C)C1 (configuration not stated),?,i,5.6µM*,8%
CCOC(=O)c1cc(-c2ccccc2)n(-c2cccc(C(=O)Nc3cccc(SC)c3)c2)c1C,-6%,-37%,3.5µM*,.
CCCCC(c1nnnn1CC1CCCO1)N1CCN(c2nc3ccccc3s2)CC1 (configuration not stated),-2%,-9%,10µM*,6%
CC1(C)CC(=O)C=C(NCCN2CCN(C(=S)Nc3ccccc3)CC2)C1,-1%,-9%,6%,2%
